Sampled rows, rich in hits. Any-hit rate of the full collection: about 2.5%.
Cruzain inh noDet = inhibitors of Trypanosoma cruzi cruzain without detergent | P25779 | purified cruzain, Z-FR-AMC fluorescence, no detergent | Potency, µM, without a hit: max response, negative = inhibition, hits mostly inhibitors | 200,000 tested, 2.3% active;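 further: plate controls were enzyme without inhibitor for no effect and buffer without enzyme for full effect; nearly all actives have a fitted effect of over 40% in size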
Target sequence (P25779 123-467 limits assumed): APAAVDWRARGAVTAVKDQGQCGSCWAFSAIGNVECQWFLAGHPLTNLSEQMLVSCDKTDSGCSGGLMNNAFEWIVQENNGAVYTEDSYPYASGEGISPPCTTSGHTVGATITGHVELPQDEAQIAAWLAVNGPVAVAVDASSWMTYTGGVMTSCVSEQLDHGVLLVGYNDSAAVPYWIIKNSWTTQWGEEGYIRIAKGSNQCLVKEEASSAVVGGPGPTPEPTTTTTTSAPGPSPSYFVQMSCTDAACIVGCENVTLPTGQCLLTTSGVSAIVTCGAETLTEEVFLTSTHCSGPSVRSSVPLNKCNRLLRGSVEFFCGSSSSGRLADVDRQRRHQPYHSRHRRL
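Purified cruzain at 1.5 nM, pre-incubated 15 min with compound at room temperature in 100 mM sodium acetate pH 5.5, 5 mM DTT, 0.00005% Triton X-100. Reaction started with 2 uM Z-FR-AMC; AMC fluorescence increase over 60 s gives rate.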
Cruzain inh Det = inhibitors of Trypanosoma cruzi cruzain with detergent; 200,000 tested, 0.43% active; Potency, µM, for the others: max response, negative = inhibition, most hits filed as inhibitors; purified cruzain, Z-FR-AMC fluorescence, 0.01% Triton;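 further: plate controls were neutral wells for no effect and buffer without enzyme for full effect; nearly all actives have a fitted effect of over 40% in size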
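Purified cruzain (1.5 nM final) was preincubated with compounds for 15 min at room temperature in 100 mM sodium acetate pH 5.5, 5 mM DTT, 0.01% Triton X-100. Reaction started with 2 uM Z-FR-AMC; AMC fluorescence change over 60 s gave activity.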
* = called active by the depositor; u = inconclusive. The call rests on the fitted dose curve; in most records, active means well fitted curve in the direction sought with a large enough effect; inconclusive means small, poorly fitted or top-dose-only effect, or another doubt; inactive means no such curve, though single readings can be large; an effect the other way counts as inactive or inconclusive. Potency means the concentration at half of the fitted maximal effect.

SMILES	Cruzain inh noDet	Cruzain inh Det
CC(=O)Nc1ccc(NC(=O)C(C)OC(=O)/C=C/c2cn(-c3ccccc3)nc2-c2cccnc2)cc1 (stereo unspecified)	u	-9%
CN1CCN(c2ccccc2NC(=O)c2ccc(-c3ccc(Cl)cc3Cl)o2)CC1	1%	-20%
Cc1ccc(NC(=O)Cn2c(/C=C/c3ccccc3)nc3ccccc32)cc1C	16µM*	-12%
Cc1nn2c(=O)cc(COC(=O)c3ccc(NC(=O)c4ccc(C(C)(C)C)cc4)cc3)nc2s1	-9%	-1%
COc1cccc(C(=O)Nc2cc(C(=O)NCCc3ccccc3)ccc2Cl)c1	1%	2%
Cn1cccc1C(=O)N1CCC2(CC1)CCN(c1ccccn1)CC2	10%	3%
Cc1ccccc1OCC(=O)Nc1ccccc1OCc1cc(=O)n2ccccc2n1	-3%	5%
Cc1oc(-c2ccccc2)nc1CSc1nnc(C)n2c1cc1sccc12	-10%	-1%
COc1cccc(NC(=O)/C(C#N)=C/c2c(C)n(Cc3ccc(Cl)cc3)c3ccccc23)c1	6.3µM*	-2%
CCOC(=O)C1=C(C)N=c2s/c(=C/c3ccco3)c(=O)n2C1c1cccc(OC)c1 (stereo unspecified)	25µM*	-29%
CN(C)c1ccc(N=Nc2ccccc2)cc1	-13%	-8%
Cc1ccc(C(=O)C(C(=O)/C=C/c2ccccc2)=C2SCCCS2)cc1	25µM*	-8%
CCOc1cc(/C=N/NC(N)=O)cc(Br)c1OCC(=O)Nc1ccccc1C	u	-8%
C[C@H](Br)C(=O)Nc1ccc(C(=O)O)c(O)c1	10%	-2%
CC1=Nc2cc(C(=O)NCc3ccccc3Cl)ccc2Sc2c(C)ccc(C)c21	32µM*	-4%
Cc1ccccc1OCC(=O)N/N=C/c1cc2ccccc2nc1Cl	1%	-1%
COc1cc(/C=C(/C#N)C(=O)NCCc2c[nH]c3ccccc23)ccc1OCc1ccccc1F	7.9µM*	5%
Cc1nnc2c3ccccc3nc(Nc3ccccc3C(=O)O)n12	-3%	-1%
Cc1ccc(NC(=O)c2oc3ccccc3c2NC(=O)C23CC4CC(CC(C4)C2)C3)cc1	u	0%
O=C1CCC=C1C(O)c1ccc(Cl)cc1 (stereo unspecified)	-4%	4%
COc1cc(C(=O)ON=C2C=C(C)C(=O)C(C)=C2)cc(OC)c1OC	u	3.5µM*
CC(/C=C/c1ccc(O)cc1)=N/O	7.9µM*	22µM*
COc1ccc(/C=C/C(=O)C(C(N)=O)=C2SCCS2)cc1	7%	-6%
CCc1ccc(Sc2cc(C(=O)O)c3ccccc3n2)cc1	6%	-2%
CCN(CC)CCN1CCn2c3c(c4cc(C)ccc42)CCCC31 (stereo unspecified)	-4%	-8%
SMILES	Cruzain inh noDet	Cruzain inh Det
COc1cccc(Cn2c(=O)n(-c3ccc(C)c(F)c3)c(=O)c3sc4ccccc4c32)c1	-7%	-3%
COC(=O)c1ccc(C23CC4(C2)[C@H](CN(Cc2ccc(-c5ccccc5)cc2)[C@@H]4c2ccccc2)C3c2ccc(Cl)nc2)cc1 (stereo partly specified)	16µM*	3%
CCOC(=O)c1ccc(N2C(=O)c3n[nH]c(-c4cccs4)c3C2c2ccc(OCC)cc2)cc1 (stereo unspecified)	u	-3%
CCCn1c(Nc2nc3ccccc3n2C)nc2ccccc21	20µM*	0%
COc1ccccc1-c1nc(C#N)c(N2CCC(Cc3ccccc3)CC2)o1	u	35µM*
COc1ccc(-c2csc(NC(=O)COc3ccc(N(C)S(=O)(=O)c4ccc(C)cc4)cc3)n2)cc1	7.9µM*	1%
Cc1nc2ccc(S(=O)(=O)N(CC(=O)Nc3cccc(Cl)c3)Cc3ccccc3)cc2s1	-1%	-5%
CCc1nnc(NC(=O)CSc2nc(-c3ccccc3)cc(-c3ccc(F)cc3)c2C#N)s1	7.9µM*	3%
O=C(CCC1N=C2c3ccccc3N=C(SCc3cccc(F)c3)N2C1=O)NCc1ccc(F)cc1 (stereo unspecified)	10%	-3%
CCCCCCC(=O)Nc1nc(C)c(-c2csc(Nc3cc(OC)ccc3OC)n2)s1	10µM*	-2%
CCOC(=O)Cc1csc(NC(=O)CSc2ncnc3c2cnn3-c2ccccc2Cl)n1	4%	-8%
CCCC(=O)NCCc1nc2ccccc2n1CCC	u	1%
Cc1ccc(OCCCn2c(CCNC(=O)C3CCCCC3)nc3ccccc32)c(C)c1	-3%	2.5µM*
COc1ccc2c(c1)NC(c1ccc(OCC(C)C)cc1)=NC(c1ccncc1)=N2	29%	-2%
CC1=C(C(=O)Nc2ccccc2)C(c2ccco2)C(C#N)=C(SCC(=O)OC(C)C)N1 (stereo unspecified)	-9%	-9%
COc1ccc(/C=C/c2nc(C#N)c(N3CCCCCC3)o2)cc1OC	u	-4%
CCCn1c(=N)c(C(=O)NC2CCCC2)cc2c(=O)n3cc(C)ccc3nc21	15%	-3%
Cc1ccc(C(=O)Nc2ccc(S(=O)(=O)N3CCc4ccccc43)cc2)o1	-16%	0%
O=C(Nc1ccc(-c2nc3ccccc3s2)c(O)c1)c1ccc(Br)cc1	1%	0%
CCOC(=O)c1sc2ccccc2c1S(=O)(=O)N1CCN(c2ccccc2)CC1	32µM*	-4%
Cc1ccc(-c2cc(-c3ccccc3)c(C#N)c(SCC(O)CS(=O)(=O)Cc3ccccc3)n2)cc1 (stereo unspecified)	10µM*	-3%
c1ccc(-c2noc(-c3ccccc3-c3ccccc3)n2)cc1	-9%	-4%
Cc1ccccc1Nc1nnc(SCC(=O)NC(=O)Nc2ccc3c(c2)OCCO3)s1	u	-4%
COc1ccc(NC(=O)C(=O)NCCC2=CCCCC2)c(OC)c1	3%	2%
Cc1ccc(N=Cc2c(O)n(-c3ccc4c(c3)OCO4)c(=O)c3ccccc23)cc1	3.2µM*	-3%
SMILES	Cruzain inh noDet	Cruzain inh Det
CN1/C(=C\C(=O)COC(=O)CN2C(=O)C3CC=CCC3C2=O)C(C)(C)c2ccccc21 (stereo unspecified)	9%	-8%
COc1cc2c(cc1NC(=O)Cc1ccc(C)cc1)oc1ccccc12	0%	-10%
COC(=O)c1sccc1S(=O)(=O)N(CC(=O)Nc1cccc(C)c1C)c1ccc(C)c(C)c1	1%	-5%
O=C(CSc1nc2cc(C(=O)NC3CCCC3)ccc2c(=O)n1CC1CCCO1)c1cccc(Cl)c1 (stereo unspecified)	-26%	-22%
Cc1ccc(-n2ncc(C(=O)NCCc3ccsc3)c2C2CCN(C(=O)OC(C)(C)C)CC2)c(C)c1	7%	-9%
CCOC(=O)C(NC(=O)N1CCCCC1)(c1ccccc1)C(F)(F)F (stereo unspecified)	4%	-4%
S=c1[nH]cc(-c2ccccc2)n1-c1cccc(Cl)c1	-12%	-3%
C=CCNc1nc(-c2sc(NC(=O)CC)nc2C)cs1	u	-10%
COc1cc(NC(=O)CCc2c(C)nn(-c3ccc4nnc(C)n4n3)c2C)cc(OC)c1OC	-4%	-1%
CCOc1ccc(C(=O)Nc2cccc(NC(=O)c3ccco3)c2)cc1Cl	-3%	-9%
COc1ccccc1C(=O)NCC(=O)OCc1ccc(Br)cc1	-11%	-19%
Cc1cc2nc(-c3cc(NC(=O)c4cc5ccccc5o4)ccc3Cl)oc2cc1C	13µM*	-1%
COc1cc(/C=N\NC(=O)c2ccc(C)nc2)ccc1OC(=O)c1ccco1	-6%	-5%

High-throughput results from PubChem.
